High-throughput results (PubChem BioAssay)
The full list was thinned out, with hits kept by preference.
Shiga toxin inh: blocks Shiga toxin action in Vero cells. inhibition, % at 38.7 µM. Vero cells, Shiga toxin protein synthesis inhibition reporter. actives 9.2% (n = 290,000); in the data active = inhibition mostly above about 28%, no sharp cut-off; inactive = mostly below about 43%; also: 0% is about no effect
MARV entry inh: blocks Marburg virus binding to or entry into cells; actives 1.8% (n = 300,000); Marburg virus pseudotyped entry inhibition, cell reporter; Potency, µM (series often up to 37.8 µM), without a hit: at the top dose activity change, negative = inhibition, actives largely listed as inhibitors; calls by dose curve; tested in HEK293 cells; also: potency is read from the fitted curve at half-maximal effect; % is scaled to controls: 0 for no effect and ±100 for the full control effect
AMA1-RON2 inh: AMA1-RON2 (P. falciparum) interaction inhibition; AID 720542; actives 0.2% (n = 360,000); Potency, µM (top dose mostly 58.2 µM), without a hit: top-dose activity change, negative = inhibition, usual class: inhibitors; AlphaScreen AMA1-biotinylated RON2 peptide binding; active = well fitted inhibition curve with a large enough effect; inconclusive = small, poorly fitted or top-dose-only effect; inactive = no such curve, though single readings can be large or run the other way;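 also: potency is read from the fitted curve at half-maximal effect; 0% = vehicle wells and -100% = peptide control; nearly all actives have a fitted effect of over 45% in size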
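AMA1 (3D7) with his tag at 25 nM final met compounds first, then biotinylated RON2 peptide at 25 nM; detection used donor plus acceptor beads, 10 µg/mL apiece, read by AlphaScreen after 30 min at room temperature.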
CHX counter: counter-screen hit for Shiga toxin inhibitors, cycloheximide | cell reporter, cycloheximide protein synthesis inhibition counterscreen | max response, % | actives 12% (n = 300,000); in the data active = max response mostly above about 13%, no sharp cut-off; inactive = mostly below about 14%; also: read at 38.3 µM for the half of the compounds with a filed dose; 0% is about no effect
Lassa entry inh: blocks Lassa virus binding to or entry into cells; Lassa virus pseudotype entry inhibition, cell reporter; Potency, µM (top dose mostly 37.9 µM), inactives show at the top dose activity change, negative = inhibition, usual class: inhibitors; actives 1.2% (n = 300,000); AID 540256; calls by dose curve; tested in HEK293 cells; also: potency is read from the fitted curve at half-maximal effect; % is scaled to controls: 0 for no effect and ±100 for the full control effect; nearly all actives have a fitted effect of over 50% in size
Starred values were filed as active, the others as inactive; u = inconclusive; x = no result shown; + = active, no number; [ ] = dose if it differs, or a comment.

SMILES	Shiga toxin inh	MARV entry inh	AMA1-RON2 inh	CHX counter	Lassa entry inh
CC(C)(C)c1ccc(CN2C3=NCCCN3c3ccccc32)cc1	-7	2.6µM*	7%	-5	u
Cc1ccc(S(=O)(=O)n2nc(-c3ccccc3)nc2NCc2ccc(Cl)cc2)cc1	x	5%[46.1 µM]	x	x	-19%[46.1 µM]
Cc1ccc2oc(C(=O)NCC(c3ccco3)N3CCCC3)c(C)c2c1 (stereo not given)	41	x	0%	20*	x
O=C(Nc1ccc(Br)cc1F)c1cc(S(=O)(=O)NC2CCCC2)ccc1F	x	x	x	x	24%[46.1 µM]
Cc1cc(C)c(S(=O)(=O)c2cccc(Br)c2C)c(=O)[nH]1	-1	18%	22%	8	-7%
Cc1ccc(OCc2nc(-c3ccccn3)no2)cc1	43	-16%	1%	29*	-5%
CCC1(c2ccc(Cl)cc2)NC(=S)N(c2ccc(C)cc2)N1 (stereo not given)	90*	u	33%	68*	5%
O=C(NCc1ccccc1)c1ccc(Cl)nc1	70*	u	17%	40*	-6%
O=C(/C=C/c1ccccc1)NC1CCSC1=O (stereo not given)	70*	-19%	-16%	39*	22%
CCn1nc(C)c(Br)c1-c1nc(CS(=O)(=O)c2ccsc2)no1	26	x	2%	28*	x
O=C(COC(=O)c1cccnc1Cl)Nc1ccc2c(c1)OCCO2	115*	7%[46.1 µM]	-1%	49*	21%[46.1 µM]
Cc1nn(-c2ccccc2)c(Cl)c1/C=N\NC(=O)c1cnccn1	-9	8%	18%	-3	5%
Cc1cccc(C(=O)Nc2ccc3c(c2)nc(C)n3C)c1	41*	u	-4%	39*	u
CC(NC(=O)/C=C/c1ccco1)c1nc2ccccc2n1Cc1ccccc1F (stereo not given)	60	-8%	0%	27*	-10%
Cc1cccc(N=Nc2c(O)[nH]c3ccc(Br)cc23)c1	31*	5%[46.1 µM]	-6%	39*	6%[46.1 µM]
Cc1ccc(C(=O)Cn2nc(C)c([N+](=O)[O-])c2C)c(C)c1	57*	10%	4%	20*	-12%
CCc1cccc2c(C(=O)C(NC(C)CC)c3ccccc3)c[nH]c12 (stereo not given)	31	12µM*	8%	1	16µM*
c1ccc(CNC2=NCCS2)cc1	10	15%	-8%	-2	12%
CCc1ccc(C(=O)CCC2CCCCC2=O)cc1 (stereo not given)	96*	17%	6%	36*	9%
CCCn1c(CCC(=O)Nc2cc(Cl)c(OC)cc2OC)nc2cccnc21	x	u	x	x	2%[46.1 µM]
COC(=O)N/N=C(\CCC(=O)O)c1cccs1	14	18%	-2%	15*	2%
c1ccc(-c2ccccc2OCCCN2CCCC2)cc1	-8	5.6µM*	10%	-3	u
CCN(CC)C(=O)c1cc(C(C)(C)C)c(O)c(C(C)(C)C)c1	-7	-9%	3%	-4	-21%
O=C(CCOc1ccccc1)Nc1ccccc1	41	u	9%	27*	17%
Cc1cc(N2CCCC2)ccc1/C=C1/C(=O)N(C)C(=S)N1C	16	u	u	7	-24%[46.1 µM]
SMILES	Shiga toxin inh	MARV entry inh	AMA1-RON2 inh	CHX counter	Lassa entry inh
O=C(Nc1ccc(F)cc1)N1CCOCC1	23	-9%	-1%	-2	u
Cc1ccc(Cn2nc(-c3ccccc3)nc2-c2ccccc2)cc1	121*	u	9%	45*	u
CC1=CC(C)(C)Nc2ccc(C)cc21	-9	6%	-9%	-6	1%
COc1ccc(C(=O)Nc2cc(Cl)cc(Cl)c2)c(OC)n1	17	u	4%	4	u
CCOc1ccc(-c2cc(C(=O)Nc3cccc(C(F)(F)F)c3)[nH]n2)c(C)c1	x	x	27%	x	x
CCOc1ccc(NC(=O)C2C(c3ccccc3)C2(Cl)Cl)cc1 (stereo not given)	42*	21%[46.1 µM]	12%	21*	-26%[46.1 µM]
CCOc1ccc2nc(NC(=O)CS(=O)(=O)c3ccccc3)sc2c1	+	-20%	-4%	26*	-4%
COC(=O)c1cc(OC)c(OC)cc1NC(=O)c1ccc2c(c1)CCN2S(C)(=O)=O	x	-9%[46.1 µM]	x	x	0%[46.1 µM]
Cc1cc2nc(C(C)(C)C)c(Cc3cccc(F)c3)n2c(C)c1Br	x	x	-5%	x	x
CCOC(=O)C1CCCN(Cc2c(C(=O)N3CCCCC3)nc3c(C)cccn23)C1 (stereo not given)	11	5%[46.1 µM]	8%	2	-1%[46.1 µM]
Cn1c2ccccc2c2c(C(=O)N3CCN(c4cccc(Cl)c4)CC3)cn(C3CCCCC3)c(=O)c21	x	7.1µM*	x	x	u
Cc1ccc(C(=O)Oc2ccc(C(=O)COC(=O)C3CC(=O)N(Cc4ccco4)C3)cc2)cc1 (stereo not given)	68*	u	-14%	29*	9%
Cc1sc2nc(CSc3nc4ccccc4s3)[nH]c(=O)c2c1C	80	x	x	21*	x
C/C(=N\NC(=O)c1ccc(O)cc1)c1ccc(N2CCOCC2)cc1	30	16%[46.1 µM]	2%	2	-6%
CC(C)=CC(=O)OCC(=O)Nc1ccc(Cl)cc1	41*	u	-1%	24*	-12%[46.1 µM]
COc1ccccc1Oc1ccc(N2CC(C(=O)OCC(=O)c3ccccc3)CC2=O)cc1 (stereo not given)	0	-4%[46.1 µM]	-10%	-3	0%[46.1 µM]
COc1ccc([N+](=O)[O-])cc1N(CC(=O)N1CCCC1)S(C)(=O)=O	-4	2%[46.1 µM]	20%	-2	18%[46.1 µM]
Cc1nc(N2CCN(c3ccccc3)CC2)[nH]c(=O)c1C	-5	-15%	-6%	4	4%
CC1CC(Nc2ccccc2)c2ccccc2N1C(=O)c1ccco1 (stereo not given)	-11	u	u	-2	-18%
CC(C)(C)Nc1nc(OCC(F)(F)F)nc(OCC(F)(F)F)n1	31*	-7%	0%	13*	0%
Cc1ccc(NC(=O)c2snc3c(=O)[nH]cnc23)cc1C	-25	2%	x	-3	x
Clc1ccc(OCCN2CCOCC2)cc1Cl	70*	-1%	20%	17	-10%
CC(=O)c1ccc(Nc2nc(=O)c3cccnc3s2)cc1	70*	u	-3%	39*	u
COCc1nn2cc(-c3ccc(C)cc3)nc2s1	x	u	x	x	-1%[46.1 µM]
C(=N\N1CCN(Cc2cccc3ccccc23)CC1)/c1ccco1	-8	1%	u	9	5%
SMILES	Shiga toxin inh	MARV entry inh	AMA1-RON2 inh	CHX counter	Lassa entry inh
C=CCn1c(SCC(=O)NC2CCS(=O)(=O)C2)nnc1-c1cc2c(s1)CCC(CC)C2 (stereo not given)	63	-27%	-1%	25*	-11%
Cc1cccc(NC(=S)Nc2cccc3ccccc23)c1	95*	-7%[46.1 µM]	53%	32*	1%[46.1 µM]
COc1ccc(C)cc1NC(=O)N1CCCn2nc(C)cc21	x	x	x	x	7%[46.1 µM]
O=C(/C=C/c1ccc(F)cc1)c1ccc(N2CCOCC2)cc1	14	15%[46.1 µM]	-6%	4	42%
O=C(NCCCc1ccccc1)c1ccc(Br)o1	53	u	20%	31*	18%
CC(=O)c1cccc(NC(=O)NCCc2ccc(Cl)cc2)c1	38*	u	16%	21	14%[46.1 µM]
Cc1ccc(-c2nc(-c3ccccc3)no2)cc1	64*	u	8%	38*	u
Cc1cc(C(=O)OCC(=O)N2c3ccccc3CC2C)c(C)o1 (stereo not given)	36*	3%	-5%	12	14%
Cc1ccnc(SCC(=O)c2cccs2)n1	84*	u	2%	38*	u
